# Test results published in article PMC7862700, “An all-to-all approach to the identification of sequence-specific readers for epigenetic DNA modifications on cytosine”.
# Assays:
# Assay in all cases: DAPPL (digital affinity profiling via proximity ligation, sequencing); 10 mM Tris-HCl pH 7.5, 50 mM NaCl, 1 mM DTT, 4% glycerol, room temperature, 30 min; GST-TFs on glutathione beads, 16-mer random dsDNA library, 0.1% formaldehyde crosslink after washing; high values mean tight binding
# FEV = target: T1, FEV (Homo sapiens, UniProt Q99581 1-238); conditions: protein: recombinant; tags: N-terminal GST; dsDNA, one strand shown
# T1 sequence: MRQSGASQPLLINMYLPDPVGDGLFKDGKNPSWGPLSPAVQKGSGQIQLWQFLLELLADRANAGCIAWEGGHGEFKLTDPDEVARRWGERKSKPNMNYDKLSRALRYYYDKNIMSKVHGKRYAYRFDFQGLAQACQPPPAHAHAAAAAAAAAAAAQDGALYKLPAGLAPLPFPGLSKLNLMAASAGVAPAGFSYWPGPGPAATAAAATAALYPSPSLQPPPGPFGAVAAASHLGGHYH
# In short: (§1)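 Each value of binding signal is a hexamer's read frequency for a factor divided by the same hexamer's frequency in the tag-only sample. Barcoded, bead-captured GST fusions of human transcription factors made in yeast were pooled with that sample and incubated with 200 nmole of a random double-stranded 16-mer DNA library in Tris/NaCl/DTT/glycerol buffer at room temperature for 30 min. Washing, 0.1% formaldehyde crosslinking, proximity ligation, PCR and Illumina NextSeq500 sequencing followed.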
# ETV5 = ETV5 (Homo sapiens, UniProt P41161 1-510); conditions: protein: recombinant; tags: N-terminal GST; dsDNA, one strand shown
# In short: as §1
# HSF1 = HSF1 (Homo sapiens, UniProt Q00613 1-529); conditions: protein: recombinant; tags: N-terminal GST; chain copies: 3; dsDNA, one strand shown
# In short: as §1
# SPIC = target: T2, SPIC (Homo sapiens, UniProt Q8N5J4 1-248); conditions: protein: recombinant; tags: N-terminal GST; dsDNA, one strand shown
# T2 sequence: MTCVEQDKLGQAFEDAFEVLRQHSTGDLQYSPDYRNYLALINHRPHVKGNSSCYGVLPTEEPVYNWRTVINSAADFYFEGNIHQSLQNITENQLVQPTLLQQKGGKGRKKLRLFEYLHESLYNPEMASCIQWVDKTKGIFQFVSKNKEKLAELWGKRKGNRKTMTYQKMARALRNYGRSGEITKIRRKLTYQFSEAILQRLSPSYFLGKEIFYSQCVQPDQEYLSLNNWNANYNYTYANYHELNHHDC
# In short: as §1
# ELF4 = ELF4 (Homo sapiens, UniProt Q99607 1-663); conditions: protein: recombinant; tags: N-terminal GST; dsDNA, one strand shown
# In short: as §1
# ELK4 = target: T3, ELK4 (Homo sapiens, UniProt P28324-2 1-405); conditions: protein: recombinant; tags: N-terminal GST; dsDNA, one strand shown
# T3 sequence: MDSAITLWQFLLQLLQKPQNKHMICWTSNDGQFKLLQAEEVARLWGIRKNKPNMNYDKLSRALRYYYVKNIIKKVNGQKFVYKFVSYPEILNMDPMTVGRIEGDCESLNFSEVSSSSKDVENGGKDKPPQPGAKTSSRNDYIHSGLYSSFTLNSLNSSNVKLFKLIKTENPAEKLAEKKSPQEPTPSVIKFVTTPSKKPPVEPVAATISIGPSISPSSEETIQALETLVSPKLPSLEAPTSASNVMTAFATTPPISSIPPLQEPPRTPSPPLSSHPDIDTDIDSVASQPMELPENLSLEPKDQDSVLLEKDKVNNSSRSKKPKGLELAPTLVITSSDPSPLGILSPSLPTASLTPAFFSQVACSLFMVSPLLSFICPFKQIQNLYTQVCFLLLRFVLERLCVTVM
# In short: as §1
# ETV2 = target: T4, ETV2 (Homo sapiens, UniProt O00321 1-342); conditions: protein: recombinant; tags: N-terminal GST; dsDNA, one strand shown
# T4 sequence: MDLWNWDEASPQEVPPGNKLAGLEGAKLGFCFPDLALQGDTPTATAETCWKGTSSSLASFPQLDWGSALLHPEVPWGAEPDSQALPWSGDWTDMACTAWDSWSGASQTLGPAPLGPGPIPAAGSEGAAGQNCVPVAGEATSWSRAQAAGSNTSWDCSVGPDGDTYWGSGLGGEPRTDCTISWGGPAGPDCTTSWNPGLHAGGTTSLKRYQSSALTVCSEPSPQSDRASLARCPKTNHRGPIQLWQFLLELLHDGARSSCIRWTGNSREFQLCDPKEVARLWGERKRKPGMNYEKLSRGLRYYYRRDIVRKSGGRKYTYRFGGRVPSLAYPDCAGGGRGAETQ
# In short: as §1
# ELF3 = target: T5, ELF3 (Homo sapiens, UniProt P78545 1-371); conditions: protein: recombinant; tags: N-terminal GST; dsDNA, one strand shown
# T5 sequence: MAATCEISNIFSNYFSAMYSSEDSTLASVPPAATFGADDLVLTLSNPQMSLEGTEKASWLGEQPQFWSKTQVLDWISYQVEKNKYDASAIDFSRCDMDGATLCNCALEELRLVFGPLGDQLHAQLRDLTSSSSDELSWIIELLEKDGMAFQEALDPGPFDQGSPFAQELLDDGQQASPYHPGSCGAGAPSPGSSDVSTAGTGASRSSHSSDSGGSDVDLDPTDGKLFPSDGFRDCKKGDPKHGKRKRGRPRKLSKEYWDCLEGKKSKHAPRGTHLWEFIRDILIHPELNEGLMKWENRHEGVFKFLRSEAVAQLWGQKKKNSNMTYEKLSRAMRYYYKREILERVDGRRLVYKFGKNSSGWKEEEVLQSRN
# In short: as §1
# CRX = CRX (Homo sapiens, UniProt O43186 1-299); conditions: protein: recombinant; tags: N-terminal GST; dsDNA, one strand shown
# In short: as §1
# ETV1 = ETV1 (Homo sapiens, UniProt P50549 1-477); conditions: protein: recombinant; tags: N-terminal GST; dsDNA, one strand shown
# In short: as §1
# ERF = target: T6, ERF (Homo sapiens, UniProt P50548 1-548); conditions: protein: recombinant; tags: N-terminal GST; dsDNA, one strand shown
# T6 sequence: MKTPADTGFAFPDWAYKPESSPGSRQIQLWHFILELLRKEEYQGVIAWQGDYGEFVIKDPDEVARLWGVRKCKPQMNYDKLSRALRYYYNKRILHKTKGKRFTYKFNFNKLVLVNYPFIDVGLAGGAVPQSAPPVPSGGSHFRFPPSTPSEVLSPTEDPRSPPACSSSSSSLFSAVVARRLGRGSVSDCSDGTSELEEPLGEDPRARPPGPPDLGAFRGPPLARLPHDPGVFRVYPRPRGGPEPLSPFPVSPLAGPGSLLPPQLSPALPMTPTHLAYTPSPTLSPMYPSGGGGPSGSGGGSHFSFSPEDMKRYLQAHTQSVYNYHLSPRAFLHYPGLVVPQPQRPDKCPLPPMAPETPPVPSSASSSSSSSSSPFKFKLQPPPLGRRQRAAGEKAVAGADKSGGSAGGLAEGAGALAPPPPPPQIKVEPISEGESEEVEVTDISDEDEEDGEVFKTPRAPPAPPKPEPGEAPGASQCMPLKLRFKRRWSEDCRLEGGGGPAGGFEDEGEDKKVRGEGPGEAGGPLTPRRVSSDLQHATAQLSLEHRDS
# In short: as §1
# ETV3L = target: T7, ETV3L (Homo sapiens, UniProt Q6ZN32 1-361); conditions: protein: recombinant; tags: N-terminal GST; dsDNA, one strand shown
# T7 sequence: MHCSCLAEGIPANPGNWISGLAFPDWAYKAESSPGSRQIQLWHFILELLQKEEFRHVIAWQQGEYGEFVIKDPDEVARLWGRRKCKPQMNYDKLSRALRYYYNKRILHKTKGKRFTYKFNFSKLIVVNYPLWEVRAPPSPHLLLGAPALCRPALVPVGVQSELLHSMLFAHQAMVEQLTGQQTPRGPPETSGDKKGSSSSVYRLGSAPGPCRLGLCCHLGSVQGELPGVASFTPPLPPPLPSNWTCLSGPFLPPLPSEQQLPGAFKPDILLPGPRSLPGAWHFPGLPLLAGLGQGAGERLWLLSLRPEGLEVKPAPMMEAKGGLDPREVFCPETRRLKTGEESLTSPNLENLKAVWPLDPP
# In short: as §1
# ETS2 = target: T8, ETS2 (Homo sapiens, UniProt P15036 1-469); conditions: protein: recombinant; tags: N-terminal GST; dsDNA, one strand shown
# T8 sequence: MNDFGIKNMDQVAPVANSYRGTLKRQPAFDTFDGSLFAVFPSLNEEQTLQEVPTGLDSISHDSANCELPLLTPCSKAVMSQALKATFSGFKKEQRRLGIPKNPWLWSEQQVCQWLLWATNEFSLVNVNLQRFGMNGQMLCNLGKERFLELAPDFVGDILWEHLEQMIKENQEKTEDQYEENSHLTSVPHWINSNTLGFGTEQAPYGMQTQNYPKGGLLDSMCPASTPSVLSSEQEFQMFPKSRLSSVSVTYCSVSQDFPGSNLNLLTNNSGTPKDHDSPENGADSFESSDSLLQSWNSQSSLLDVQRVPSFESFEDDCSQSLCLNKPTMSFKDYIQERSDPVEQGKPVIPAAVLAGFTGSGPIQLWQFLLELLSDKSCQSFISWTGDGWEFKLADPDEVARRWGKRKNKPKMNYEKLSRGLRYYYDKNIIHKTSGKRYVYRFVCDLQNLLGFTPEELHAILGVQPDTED
# In short: as §1
# SPDEF = target: T9, SPDEF (Homo sapiens, UniProt O95238 1-335); conditions: protein: recombinant; tags: N-terminal GST; dsDNA, one strand shown
# T9 sequence: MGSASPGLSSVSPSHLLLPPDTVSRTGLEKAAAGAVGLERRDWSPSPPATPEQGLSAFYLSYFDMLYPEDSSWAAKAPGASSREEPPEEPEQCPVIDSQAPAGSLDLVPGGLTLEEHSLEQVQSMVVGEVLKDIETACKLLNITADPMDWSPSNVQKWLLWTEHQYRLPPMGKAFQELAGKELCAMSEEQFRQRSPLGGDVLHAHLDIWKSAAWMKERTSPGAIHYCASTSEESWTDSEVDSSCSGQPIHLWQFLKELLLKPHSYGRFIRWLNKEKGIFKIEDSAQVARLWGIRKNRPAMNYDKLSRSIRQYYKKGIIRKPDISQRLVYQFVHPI
# In short: as §1
# ETV7 = target: T10, ETV7 (Homo sapiens, UniProt Q9Y603 1-341); conditions: protein: recombinant; tags: N-terminal GST; dsDNA, one strand shown
# T10 sequence: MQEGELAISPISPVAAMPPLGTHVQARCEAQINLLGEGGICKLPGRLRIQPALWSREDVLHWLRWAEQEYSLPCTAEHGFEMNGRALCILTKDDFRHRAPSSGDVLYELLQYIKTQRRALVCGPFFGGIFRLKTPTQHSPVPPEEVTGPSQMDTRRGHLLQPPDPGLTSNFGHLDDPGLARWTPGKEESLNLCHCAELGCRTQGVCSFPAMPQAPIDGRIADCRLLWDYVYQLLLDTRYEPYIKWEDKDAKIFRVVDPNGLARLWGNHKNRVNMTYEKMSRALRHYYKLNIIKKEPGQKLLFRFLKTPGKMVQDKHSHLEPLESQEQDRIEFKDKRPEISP
# In short: as §1
# ELF5 = target: T11, ELF5 (Homo sapiens, UniProt Q9UKW6-2 1-255); conditions: protein: recombinant; tags: N-terminal GST; dsDNA, one strand shown
# T11 sequence: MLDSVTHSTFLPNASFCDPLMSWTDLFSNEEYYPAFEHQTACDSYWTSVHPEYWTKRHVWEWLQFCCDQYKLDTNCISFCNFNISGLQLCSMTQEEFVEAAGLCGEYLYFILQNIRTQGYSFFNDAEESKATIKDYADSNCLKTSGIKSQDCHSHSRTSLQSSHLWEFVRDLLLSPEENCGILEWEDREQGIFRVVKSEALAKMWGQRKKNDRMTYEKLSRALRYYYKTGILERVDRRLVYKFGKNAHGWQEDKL
# In short: as §1
# ETV3 = target: T12, ETV3 (Homo sapiens, UniProt P41162-2 1-143); conditions: protein: recombinant; tags: N-terminal GST; dsDNA, one strand shown
# T12 sequence: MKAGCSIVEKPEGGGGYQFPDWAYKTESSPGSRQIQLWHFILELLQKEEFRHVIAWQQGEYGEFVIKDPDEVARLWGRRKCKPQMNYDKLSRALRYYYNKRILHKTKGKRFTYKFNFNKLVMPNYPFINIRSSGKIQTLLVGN
# In short: as §1
# ETV6 = ETV6 (Homo sapiens, UniProt P41212 1-452); conditions: protein: recombinant; tags: N-terminal GST; dsDNA, one strand shown
# In short: as §1
# Sequence of ETV1 (P50549 whole entry): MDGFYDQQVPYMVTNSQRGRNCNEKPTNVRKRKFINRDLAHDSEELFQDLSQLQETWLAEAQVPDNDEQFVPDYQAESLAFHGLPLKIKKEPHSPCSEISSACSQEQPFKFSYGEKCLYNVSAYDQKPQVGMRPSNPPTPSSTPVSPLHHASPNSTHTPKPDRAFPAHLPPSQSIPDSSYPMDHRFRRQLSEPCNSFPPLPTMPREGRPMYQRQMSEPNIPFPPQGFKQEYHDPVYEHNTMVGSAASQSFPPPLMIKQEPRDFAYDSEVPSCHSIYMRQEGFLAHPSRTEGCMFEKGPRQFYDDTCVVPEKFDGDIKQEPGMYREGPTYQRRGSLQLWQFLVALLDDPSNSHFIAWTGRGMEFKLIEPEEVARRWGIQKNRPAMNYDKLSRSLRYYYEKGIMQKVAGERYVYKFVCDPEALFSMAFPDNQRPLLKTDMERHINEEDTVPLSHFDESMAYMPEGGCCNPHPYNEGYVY
# Sequence of ETV6 (P41212 whole entry): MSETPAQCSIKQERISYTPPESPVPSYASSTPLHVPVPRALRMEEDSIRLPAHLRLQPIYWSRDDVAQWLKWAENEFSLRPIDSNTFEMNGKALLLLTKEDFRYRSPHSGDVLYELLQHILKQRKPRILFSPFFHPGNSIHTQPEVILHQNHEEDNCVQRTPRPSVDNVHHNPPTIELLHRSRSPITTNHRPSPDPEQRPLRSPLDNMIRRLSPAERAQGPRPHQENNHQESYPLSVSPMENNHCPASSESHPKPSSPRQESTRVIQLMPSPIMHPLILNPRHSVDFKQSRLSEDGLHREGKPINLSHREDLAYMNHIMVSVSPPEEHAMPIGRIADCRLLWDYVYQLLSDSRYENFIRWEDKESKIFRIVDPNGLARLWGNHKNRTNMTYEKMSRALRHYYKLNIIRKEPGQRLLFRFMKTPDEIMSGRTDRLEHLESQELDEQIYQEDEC
# Sequence of ETV5 (P41161 whole entry): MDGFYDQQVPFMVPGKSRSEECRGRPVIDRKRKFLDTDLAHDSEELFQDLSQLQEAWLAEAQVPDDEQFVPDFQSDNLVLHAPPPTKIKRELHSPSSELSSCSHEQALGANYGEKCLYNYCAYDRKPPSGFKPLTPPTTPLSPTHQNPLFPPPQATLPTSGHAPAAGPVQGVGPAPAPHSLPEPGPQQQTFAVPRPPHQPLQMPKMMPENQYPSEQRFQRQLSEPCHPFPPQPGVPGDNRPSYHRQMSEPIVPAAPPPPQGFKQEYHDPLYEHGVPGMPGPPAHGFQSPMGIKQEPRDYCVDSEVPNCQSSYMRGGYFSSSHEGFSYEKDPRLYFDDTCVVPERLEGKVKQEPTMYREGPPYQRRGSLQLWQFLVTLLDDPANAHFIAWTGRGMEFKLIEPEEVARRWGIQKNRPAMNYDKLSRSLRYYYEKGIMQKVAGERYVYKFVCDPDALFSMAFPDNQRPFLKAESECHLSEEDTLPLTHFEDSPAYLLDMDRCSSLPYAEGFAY
# Sequence of CRX (O43186 whole entry): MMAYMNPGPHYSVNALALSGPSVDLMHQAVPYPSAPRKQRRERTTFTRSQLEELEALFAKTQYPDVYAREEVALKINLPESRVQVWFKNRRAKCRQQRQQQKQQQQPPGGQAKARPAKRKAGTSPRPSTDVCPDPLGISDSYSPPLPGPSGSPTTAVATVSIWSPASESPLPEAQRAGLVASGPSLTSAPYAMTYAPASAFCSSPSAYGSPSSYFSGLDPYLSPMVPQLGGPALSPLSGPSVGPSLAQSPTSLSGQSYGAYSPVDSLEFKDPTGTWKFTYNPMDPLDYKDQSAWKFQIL
# Sequence of ELF4 (Q99607 whole entry): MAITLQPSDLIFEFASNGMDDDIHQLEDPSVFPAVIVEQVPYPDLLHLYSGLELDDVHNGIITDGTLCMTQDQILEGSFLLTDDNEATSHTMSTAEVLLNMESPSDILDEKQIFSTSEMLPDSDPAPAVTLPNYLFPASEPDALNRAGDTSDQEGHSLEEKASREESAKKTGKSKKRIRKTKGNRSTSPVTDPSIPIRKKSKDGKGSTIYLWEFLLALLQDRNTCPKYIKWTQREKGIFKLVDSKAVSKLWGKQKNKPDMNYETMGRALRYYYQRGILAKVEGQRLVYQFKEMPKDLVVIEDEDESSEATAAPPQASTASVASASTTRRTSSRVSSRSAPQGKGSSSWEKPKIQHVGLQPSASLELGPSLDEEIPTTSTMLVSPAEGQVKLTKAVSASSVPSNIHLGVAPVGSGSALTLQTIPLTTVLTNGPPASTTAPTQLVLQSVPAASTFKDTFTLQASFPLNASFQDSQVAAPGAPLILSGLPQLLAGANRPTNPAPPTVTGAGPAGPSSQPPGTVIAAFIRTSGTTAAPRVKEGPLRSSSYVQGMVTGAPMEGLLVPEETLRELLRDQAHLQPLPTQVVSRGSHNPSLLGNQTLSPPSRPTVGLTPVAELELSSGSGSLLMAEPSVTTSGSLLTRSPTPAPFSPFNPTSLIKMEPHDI
# Sequence of HSF1 (Q00613 whole entry): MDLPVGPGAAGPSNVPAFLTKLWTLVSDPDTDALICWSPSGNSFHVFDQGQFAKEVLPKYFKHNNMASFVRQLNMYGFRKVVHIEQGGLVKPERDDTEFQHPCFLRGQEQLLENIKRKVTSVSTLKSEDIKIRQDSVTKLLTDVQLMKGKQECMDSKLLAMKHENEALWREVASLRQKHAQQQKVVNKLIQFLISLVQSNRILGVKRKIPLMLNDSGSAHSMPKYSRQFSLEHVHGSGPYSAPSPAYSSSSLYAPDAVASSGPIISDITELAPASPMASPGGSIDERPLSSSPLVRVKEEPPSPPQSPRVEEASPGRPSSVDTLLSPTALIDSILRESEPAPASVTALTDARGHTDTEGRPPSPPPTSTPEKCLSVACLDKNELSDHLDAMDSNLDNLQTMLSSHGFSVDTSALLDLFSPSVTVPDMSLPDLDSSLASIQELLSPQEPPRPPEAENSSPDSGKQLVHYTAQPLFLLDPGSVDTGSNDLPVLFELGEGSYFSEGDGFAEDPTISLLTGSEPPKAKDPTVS
sequence,measurement,setting,value
TATACA,binding signal,FEV,"1.29 fold enrichment (6-mer frequency, TF over GST control)"
same,binding signal,ETV5,"1.35 fold enrichment (6-mer frequency, TF over GST control)"
same,binding signal,HSF1,"1.27 fold enrichment (6-mer frequency, TF over GST control)"
same,binding signal,SPIC,"1.28 fold enrichment (6-mer frequency, TF over GST control)"
same,binding signal,ELF4,"1.37 fold enrichment (6-mer frequency, TF over GST control)"
same,binding signal,ELK4,"1.28 fold enrichment (6-mer frequency, TF over GST control)"
same,binding signal,ETV2,"1.28 fold enrichment (6-mer frequency, TF over GST control)"
same,binding signal,ELF3,"1.43 fold enrichment (6-mer frequency, TF over GST control)"
same,binding signal,CRX,"1.36 fold enrichment (6-mer frequency, TF over GST control)"
same,binding signal,ETV1,"1.43 fold enrichment (6-mer frequency, TF over GST control)"
same,binding signal,ERF,"1.34 fold enrichment (6-mer frequency, TF over GST control)"
same,binding signal,ETV3L,"1.3 fold enrichment (6-mer frequency, TF over GST control)"
same,binding signal,ETS2,"1.37 fold enrichment (6-mer frequency, TF over GST control)"
same,binding signal,SPDEF,"1.44 fold enrichment (6-mer frequency, TF over GST control)"
same,binding signal,ETV7,"1.35 fold enrichment (6-mer frequency, TF over GST control)"
same,binding signal,ELF5,"1.29 fold enrichment (6-mer frequency, TF over GST control)"
same,binding signal,ETV3,"1.31 fold enrichment (6-mer frequency, TF over GST control)"
same,binding signal,ETV6,"1.25 fold enrichment (6-mer frequency, TF over GST control)"
